Data as given in PubChem BioAssay (NCATS).
Records with an inconclusive call do not appear. A call without a number means that no potency is given here. Calls of active or inactive are those of the source. Calls follow the shape of the dose curve; as a rule, active = well fitted cell-killing curve with a large enough effect; inconclusive = small, poorly fitted or top-dose-only effect; inactive = flat fitted curve, though single readings scatter.

Experiment: qHTS of pediatric cancer cell lines to identify multiple opportunities for drug repurposing: Primary screen for U-2 OS cells (AID 1347096); also: nearly all actives have a fitted effect of over 50% in size
Details: U-2 OS viability, CellTiter-Glo luminescence, 48 h; series mostly up to 46 µM
Description: Drug repurposing or repositioning has been offered as a strategy for drug development in oncology programs. This approach has special potential for childhood cancers and other rare or orphan diseases, where the expected return on new drug development has been a disincentive to pharmaceuticals.
In this project we exploit the poly-pharmacology of drugs to discover new indications via phenotypic screening of a panel of 19 well-characterized cell lines derived from solid tumors seen in children and adolescents. The goal is to identify approved drugs with previously unrecognized anticancer properties that has the potential to reveal new mechanisms and biological processes involved in carcinogenesis or drug resistance. We employed a titration-based paradigm (quantitative high-throughput screening or qHTS), where all compounds were tested at multiple concentrations for their effect on cell viability. Concentration-response curves (CRCs) were derived directly from the primary screen, and both potency and efficacy values were used to identify compounds with robust bioactivity profiles. We screened the NIH Chemical Genomics Center (NCGC) Pharmaceutical Collection (NPC) and Mechanism Interrogation Plate (MIPE) small molecule collections of approved and investigational compounds against these cell lines; and measured metabolically active cells after 48 hours of compound treatment as a proxy for cell viability.
Assay Submitter: Nathalia J. Martinez, National Center for Advancing Translational Sciences, National Institutes of Health, Rockville, MD, USA; email: natalia.martinez@nih.gov
[1] Shen, M et al. Quantitative high-throughput phenotypic screening of pediatric cancer cell lines identifies multiple opportunities for drug repurposing. Oncotarget 2017 Dec 19;9(4):4758-4772. PMID 29435139.
The cells were obtained from University of North Carolina (UNC), Pediatric Preclinical Testing Program (PPT), and Coriell Institute (CI).
qHTS cell viability assay:
Cells were assayed in growth media at a density of 500-1,000 cells/well. Five microliters of cells were dispensed into 1,536-well, white, solid-bottom, TC-treated plates (Greiner Bio One) using a multidrop dispenser and incubated at 37 degrees C, 5% CO2, under a humidified atmosphere for 5 hours. Twenty-three nanoliters of compounds and controls (neutral control DMSO or positive control bortezomib at final concentration of 2.3 µM) were subsequently transferred by Kalypsys pintool. For primary screens, the MIPE collection was tested at 11-point dilutions (final concentrations range from 0.78 nM to 46 µM) and the NPC collection at 8-point dilutions (final concentrations range from 0.59 nM to 46 µM). Compounds tested in follow-up screens were assayed at 11-point dilutions. Cells were incubated for 48 hours, followed by addition of 3 µL of CellTiter-Glo (Promega). After a 15 min incubation at room temperature, samples were analyzed for luminescence intensity using a ViewLux High-throughput CCD imager equipped with clear filters.
Potency is read from the fitted curve at half-maximal effect.

SMILES | Potency
O=C(Nc1cccc(Nc2ncc(Br)c(NCCc3cnc[nH]3)n2)c1)N1CCCC1 | inactive
Cn1c(Nc2ccc(C(F)(F)F)cc2)nc2cc(Oc3ccnc(-c4ncc(C(F)(F)F)[nH]4)c3)ccc21 | 14.8 µM (active)
C[C@@H]1C(=O)O[C@H]2CC34[C@H]5C[C@@H](C(C)(C)C)C36[C@H](OC(=O)[C@@H]6O)O[C@@]4(C(=O)O5)[C@]21O (stereo not given in full) | inactive
O=C(NCc1ccccc1)[C@H](Cc1ccccc1)NC(=O)[C@@H]1O[C@@H]1C(=O)NCCc1ccc(O)cc1 | inactive
O=C(O)c1ccc(Nc2ncc3c(n2)-c2ccc(Cl)cc2C(c2c(F)cccc2F)=NC3)cc1 | inactive
Cc1cnc(Nc2ccc(N3CCN(C)CC3)cc2)nc1Nc1cccc(S(=O)(=O)NC(C)(C)C)c1 | inactive
c1ccc2c(Oc3nc(Nc4ccc(N5CCOCC5)cc4)c4ncn(C5CCCCC5)c4n3)cccc2c1 | inactive
CC(C)(C)[N+]([O-])=Cc1ccc(S(=O)(=O)O)cc1S(=O)(=O)O | inactive
C=C[C@@H]1CN2CCC1C[C@H]2[C@H](O)c1ccnc2ccc(OC)cc12 (stereo not given in full) | inactive
C[C@H](O)[C@@H]1C(=O)N2C(C(=O)O)=C(S[C@@H]3CN[C@H](CNS(N)(=O)=O)C3)[C@@H](C)[C@@H]12 | inactive
NC(=O)c1ncn([C@@H]2O[C@H](CO)[C@@H](O)[C@@H]2O)c1O | inactive
CC(C)N(CC[C@H](c1ccccc1)c1cc(CO)ccc1O)C(C)C | inactive
C[C@H]1C[C@H]2[C@@H]3CCC4=CC(=O)C=C[C@]4(C)[C@@H]3C(=O)C[C@]2(C)[C@@]1(O)C(=O)CO | inactive
N#CC(=C(N)Sc1ccc(N)cc1)c1ccccc1C(F)(F)F | inactive
Oc1ccc(-c2ccc(-c3cc(Nc4cccc(CNC5CC5)c4)n[nH]3)cc2)c(O)c1 | 5.9 µM (active)
O=C(C=Cc1ccc(CN(CCO)CCc2c[nH]c3ccccc23)cc1)NO | 0.469 µM (active)
COc1cc(OC)cc(-c2ccc3ncc4ccc(=O)n(-c5ccc(N6CCNCC6)c(C(F)(F)F)c5)c4c3c2)c1 | 14.8 µM (active)
CC(C)C[C@H](NC(=O)CNC(=O)c1cc(Cl)ccc1Cl)B1OC(=O)CC(CC(=O)O)(C(=O)O)O1 (stereo not given in full) | 0.743 µM (active)
CC(C)c1cc(C(C)C)c(CC(=O)NS(=O)(=O)Oc2c(C(C)C)cccc2C(C)C)c(C(C)C)c1 | inactive
CC(=O)OCC(=O)[C@@]1(O)CC[C@H]2[C@@H]3CCC4=CC(=O)CC[C@]4(C)[C@@H]3C(=O)C[C@@]21C | inactive

SMILES | Potency
C[C@]12C=CC(=O)N[C@@H]1CC[C@H]1[C@H]3CC[C@@H](C(=O)Nc4cc(C(F)(F)F)ccc4C(F)(F)F)[C@@]3(C)CC[C@@H]12 | inactive
CC(=O)N[C@@H]1[C@H](O[C@@H]2c3ccc(c(Cl)c3)Oc3cc4cc(c3O[C@H]3O[C@H](CO)[C@@H](O)[C@H](O)[C@H]3NC(=O)CCCCCCCC(C)C)Oc3ccc(cc3Cl)C[C@H]3NC(=O)[C@H](N)c5ccc(O)c(c5)Oc5cc(O)cc(c5)[C@H](NC3=O)C(=O)N[C@H]4C(=O)N[C@H]3C(=O)N[C@@H]2C(=O)N[C@@H](C(=O)O)c2cc(O)cc(O[C@H]4O[C@H](CO)[C@@H](O)[C@H](O)[C@H]4O)c2-c2cc3ccc2O)O[C@H](CO)[C@@H](O)[C@@H]1O | inactive
CCN(CC)CCCCNc1ncc2c(n1)N(C)C(=O)N(c1c(Cl)c(OC)cc(OC)c1Cl)C2 | inactive
CCCNS(=O)(=O)Nc1ncnc(OCCOc2ncc(Br)cn2)c1-c1ccc(Br)cc1 | inactive
CCOC(=O)C1=C(C)NC(=S)NC1c1cccc(O)c1 (stereo not given) | inactive
OCc1ccccc1O[C@@H]1O[C@H](CO)[C@H](O)[C@H](O)[C@H]1O | inactive
COC(=O)[C@H](CCCN=C(N)N)NS(=O)(=O)c1ccc(C)cc1 | inactive
CC(=O)N1CCN(c2ccc(OCc3nn(C)c(C)c3-c3cccc4c(CCCOc5cccc6ccccc56)c(C(=O)O)n(Cc5cccnc5)c34)cc2)CC1 | 3.72 µM (active)
CCN(CC)CCNC(=O)c1c(C)[nH]c(C=C2C(=O)Nc3ccc(F)cc32)c1C | 21.5 µM (active)
NC(=NCCCCCCN=C(N)N=C(N)Nc1ccc(Cl)cc1)N=C(N)Nc1ccc(Cl)cc1 | inactive
N#CNC(=NCCCCCCOc1ccc(Cl)cc1)Nc1ccncc1 | 0.0187 µM (active)
CCCCCCCCCCCCc1ccc(S(=O)(=O)Nc2nncs2)cc1 | inactive
CNC(=O)c1ccc(Nc2cc(Nc3ccccc3S(=O)(=O)C(C)C)c3cc[nH]c3n2)nc1 | 18.7 µM (active)
COc1cc2c(cc1O)CCC1C2CC[C@@]2(C)C1CC[C@@H]2O (stereo not given in full) | inactive
COC1=C2C[C@@H](C)C[C@H](OC)[C@@H](O)[C@@H](C)C=C(C)[C@H](OC(N)=O)[C@@H](OC)C=CC=C(C)C(=O)NC(=CC1=O)C2=O | inactive
NC[C@H]1O[C@H](O[C@H]2[C@@H](O)[C@@H](O[C@H]3O[C@H](CO)[C@@H](O)[C@H](N)[C@@H]3O)[C@H](N)C[C@@H]2N)[C@H](N)C[C@H]1O | inactive
Cc1noc(-c2ccc(CSCCC(=O)O)cc2)c1NC(=O)OC(C)c1ccccc1Cl (stereo not given) | inactive
C=C(C)[C@@H]1CC[C@]2(C(=O)O)CC[C@]3(C)[C@H](CC[C@@H]4[C@@]5(C)CC[C@H](O)C(C)(C)[C@@H]5CC[C@]43C)[C@@H]12 | inactive
COC[C@H](NC(=O)c1cnc(C)s1)C(=O)N[C@@H](COC)C(=O)N[C@@H](Cc1ccccc1)C(=O)[C@@]1(C)CO1 | 0.372 µM (active)
Cc1ccc([N+](=O)[O-])cc1S(=O)(=O)N(C)N=Cc1cnc2ccc(Br)cn12 | 0.118 µM (active)
